Growth data for 21 compounds are collected here from PubChem BioAssay (NCI).

Where “and” joins values, the source holds several entries; their conditions need not be identical. Identical values can stand only once. Compounds without any hit were thinned out: in the full panel of roughly 83,000, 20% have a hit.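 How to read the values: 0–100, growth inhibition (40 = 60% inhibited); 0, no net growth; -100 to 0, cell death (-40 = 40% of starting cells died; -100 = all dead).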 Calls of active or inactive are those of the source. How the source made its calls: active means growth percent below 10; inactive means the rest.

Assay in all cases: NCI-60 one-dose screen, 48 h (100 = growth as untreated, 0 = no growth, -100 = all killed)
Common to all, as to settings: 10 µM unless noted

For test [1], the system named is T-47D breast.
Test [2] deals with BT-549 breast.
Test [3] relates to MDA-MB-435 melanoma.
Test [4] concerns SW-620 colon.
Test [5] concerns MCF7 breast.
For test [6], the system named is HCC-2998 colon.
Test [7] deals with KM12 colon.
The subject of test [8] is HCT-116 colon.

With `S=C(S)N1CCCC1`, the growth in test [1] was 98.4% (inactive) and 89% (inactive); in test [2], 91% (inactive) and 114% (inactive); in test [3], 109% (inactive) and 90.9% (inactive); in test [4], 96.2% (inactive) and 84.8% (inactive); in test [5], 72.9% (inactive) and 61.8% (inactive); in test [6] it was 113% (inactive) and 94.9% (inactive). Besides, the growth in test [7] is 90.4% (inactive) and 93.9% (inactive).

`CN(C)c1ccc(C(Cc2ccc3ccccc3n2)Cc2ccc3ccccc3n2)cc1`: the growth in test [1] is 34.7% (inactive) and 74.4% (inactive); in test [2] it was -3.35% (active) and 93.1% (inactive); in test [3] it was 32.7% (inactive) and 87.1% (inactive); in test [5] it was 40.8% (inactive) and 68% (inactive); in test [8] it was 15.4% (inactive) and 51.6% (inactive); in test [6] it was 35% (inactive) and 91.1% (inactive). Further, the growth in test [7] is 42.1% (inactive) and 81% (inactive).

As for `CN1C(=O)C(N=Nc2ccc([N+](=O)[O-])cc2)SC1=S` (stereo not drawn), the growth in test [1] was 50.9% (inactive) and 57.2% (inactive); in test [2], 71% (inactive) and 67.8% (inactive); in test [3] it was 75.8% (inactive) and 85.4% (inactive); in test [5], 82.4% (inactive) and 68.8% (inactive); in test [8], 61.7% (inactive) and 70.5% (inactive); in test [6], -0.382% (active). Also, the growth in test [7] was 48.2% (inactive) and 52.8% (inactive).

Regarding `CCOC(=O)C(CNc1ccccc1)C(=O)OCC`, the growth was 105% (inactive) in test [1]; 104% (inactive) in test [2]; 108% (inactive) in test [3]; 104% (inactive) in test [4]; 99.5% (inactive) in test [5]; 102% (inactive) in test [6]. Moreover, in test [7], the growth was 106% (inactive).

As for `N#C/C(=C/c1c(O)ccc2ccccc12)C(N)=O`, the growth was 87.5% (inactive) in test [1]; 93.7% (inactive) in test [2]; 104% (inactive) in test [3]; 94.6% (inactive) in test [4]; 95.1% (inactive) in test [5]; 93.8% (inactive) in test [7].

As for `CC(C)Oc1ccc2cc(-c3nn(CC4CCNCC4)c4ncnc(N)c34)ccc2c1`, the growth in test [1] is 77.8% (inactive) and -8.43% (active); in test [2], 73.2% (inactive) and -5.14% (active); in test [3] it was 92.1% (inactive) and -86.6% (active); in test [4], 91.7% (inactive) and 1.44% (active); in test [5] it was 83.6% (inactive) and 15.2% (inactive); in test [7], 86.4% (inactive) and 22.4% (inactive).

As for `COc1ccc2c(=O)cc(-c3ccccc3)[nH]c2c1`, the growth in test [1] is 50.7% (inactive) and 57.1% (inactive); in test [2], 48.6% (inactive) and 45.1% (inactive); in test [3], -46.6% (active) and -12% (active); in test [4] it was 23.1% (inactive) and 33.3% (inactive); in test [5], 18.2% (inactive) and 14.8% (inactive); in test [6], 17.4% (inactive) and 2.14% (active). Also, the growth in test [7] is 14.1% (inactive) and 8% (active).

Regarding `COC(=O)c1nc(N)nc(C(=O)OC)c1C(=O)c1ccc(OC)cc1`, the growth in test [1] was 101% (inactive) and 35.5% (inactive); in test [2], 144% (inactive) and 77.1% (inactive); in test [3] it was 104% (inactive) and 66.8% (inactive); in test [4], 113% (inactive) and 61.9% (inactive); in test [5], 96% (inactive) and 41.9% (inactive); in test [6], 108% (inactive) and 79.3% (inactive). Also, the growth in test [7] is 107% (inactive) and 53.7% (inactive).

For `COc1ccccc1C(C)=O`, the growth was 106% (inactive) and 96.2% (inactive) in test [1]; 109% (inactive) and 100% (inactive) in test [2]; 104% (inactive) and 112% (inactive) in test [3]; 95.4% (inactive) and 105% (inactive) in test [4]; 103% (inactive) and 96.6% (inactive) in test [5]; 111% (inactive) and 107% (inactive) in test [6]. In test [7], the growth is 102% (inactive) and 111% (inactive).

In the case of `Cn1cnc([N+](=O)[O-])c1Sc1ncnc2nc[nH]c12`, the growth is 65.4% (inactive) and 79.7% (inactive) in test [1]; 70.7% (inactive) in test [2]; 33.7% (inactive) and 35.7% (inactive) in test [3]; 93.8% (inactive) and 94.7% (inactive) in test [4]; 36.2% (inactive) and 33.2% (inactive) in test [5]; 64.4% (inactive) and 55% (inactive) in test [6]. Besides, the growth in test [7] is 51.2% (inactive) and 65.2% (inactive).

With `CN(C)CCCN1c2ccccc2Sc2ccc(Cl)cc21`, the growth in test [1] is 77% (inactive) and 105% (inactive) and 87.2% (inactive); in test [2], 84.6% (inactive) and 114% (inactive) and 96.2% (inactive); in test [3], 21.3% (inactive) and 129% (inactive) and 55.5% (inactive); in test [4], 86.3% (inactive) and 102% (inactive) and 83.8% (inactive); in test [5], 37.8% (inactive) and 101% (inactive) and 66.6% (inactive); in test [6], 58.9% (inactive) and 107% (inactive) and 91.1% (inactive). Further, in test [7], the growth is 87.7% (inactive) and 114% (inactive) and 100% (inactive).

On to `O=C(O)C1(C(=O)O)CCC1.[NH2-].[NH2-].[Pt+2]`, for which the growth is 96.6% (inactive) and 102% (inactive) in test [1]; 103% (inactive) and 106% (inactive) in test [2]; 108% (inactive) and 99.5% (inactive) in test [3]; 111% (inactive) and 103% (inactive) in test [4]; 98.5% (inactive) and 90.9% (inactive) in test [5]; 112% (inactive) and 100% (inactive) in test [7].

In the case of `CCOc1ccc2cc(-c3nn(CC4CCN(C)CC4)c4ncnc(N)c34)ccc2c1`, the growth was 68.5% (inactive) and 54.7% (inactive) in test [1]; 71.6% (inactive) and 45.7% (inactive) in test [2]; 95.4% (inactive) and 15.9% (inactive) in test [3]; 85.7% (inactive) and 55.5% (inactive) in test [5]; 63.2% (inactive) and 24.4% (inactive) in test [8]; 102% (inactive) and 54.5% (inactive) in test [6]. The growth in test [7] is 89.4% (inactive) and 66.5% (inactive).

As for `Nc1ccccc1Nc1ccccc1`, the growth in test [1] is 88.1% (inactive) and 83.5% (inactive); in test [2], 70.9% (inactive) and 58.4% (inactive); in test [3], 91.5% (inactive); in test [4], 106% (inactive) and 112% (inactive); in test [5] it was 93.8% (inactive) and 91.8% (inactive); in test [7] it was 85.8% (inactive) and 79.6% (inactive).

Turning to `Cn1c(SSc2ccc(-c3cccnc3)n2C)ccc1-c1cccnc1`, the growth in test [1] is 83.3% (inactive) and 121% (inactive); in test [2], 107% (inactive) and 105% (inactive); in test [3], 92.8% (inactive) and 82% (inactive); in test [5], 76.4% (inactive) and 117% (inactive); in test [8], 82.3% (inactive) and 99.2% (inactive); in test [6], 112% (inactive) and 102% (inactive). Further, in test [7], the growth is 98.5% (inactive) and 95.5% (inactive).

Consider `CN(C)CCCNC1=C(Cl)C(=O)c2ccccc2C1=O`, for which the growth in test [1] is 65.3% (inactive) and 32% (inactive); in test [2] it was 96.8% (inactive) and 93% (inactive); in test [3], -88.6% (active) and -88.2% (active); in test [4] it was -63% (active) and -57.8% (active); in test [5] it was 45.4% (inactive) and 5.05% (active); in test [6], -0.125% (active) and -63.6% (active). For the same compound, the growth in test [7] was 83.3% (inactive) and 40.7% (inactive).

Consider `CNC(=O)c1ccc(C)c(-n2c(C)cc(OCc3ccc(F)cc3F)c(Br)c2=O)c1`, for which the growth in test [1] was 40.9% (inactive) and 58.7% (inactive); in test [2], 75.7% (inactive) and 76.4% (inactive); in test [3] it was 85.4% (inactive) and 99.4% (inactive); in test [5], 82.8% (inactive) and 90.5% (inactive); in test [8], 68.1% (inactive) and 78.4% (inactive); in test [6] it was 67.5% (inactive) and 72.6% (inactive). Also, the growth in test [7] is 90% (inactive) and 92.5% (inactive).

As to `CCN(CC)CCC(CNc1c2ccc([N+](=O)[O-])cc2nc2cc(OC)c(OC)cc12)c1ccccc1` (stereo not drawn), the growth in test [1] was -11.2% (active) and -82% (active); in test [2] it was -33.9% (active) and -92.7% (active); in test [3], -92.2% (active) and -97.3% (active); in test [5], -50.2% (active) and -97.5% (active); in test [8], -69% (active) and -89.1% (active); in test [6] it was -98.9% (active). Also, the growth in test [7] is -63.5% (active) and -100% (active).

With `O=Nc1ccc(O)cc1`, the growth in test [1] was 87.5% (inactive) and 85.2% (inactive); in test [2] it was 83% (inactive); in test [3] it was 104% (inactive) and 108% (inactive); in test [4] it was 86.1% (inactive) and 94.1% (inactive); in test [5], 84.6% (inactive) and 93.4% (inactive); in test [6], 101% (inactive) and 104% (inactive). Further, the growth in test [7] was 101% (inactive) and 94.7% (inactive).

As to `CCN(CC)C(=S)SSC(=S)N(CC)CC`, the growth in test [1] was 79.4% (inactive) and 87.3% (inactive); in test [2], 90.6% (inactive) and 90.3% (inactive); in test [3], 83.3% (inactive) and 106% (inactive); in test [5], 71.4% (inactive) and 95.9% (inactive); in test [8], 58.6% (inactive) and 93.8% (inactive); in test [6] it was 91.9% (inactive) and 102% (inactive). Moreover, the growth in test [7] is 88.8% (inactive) and 97.5% (inactive).

Regarding `O=C(O)C1C2C=CC(C2)C1C(=O)O` (stereo not drawn), the growth in test [1] is 103% (inactive) and 79.5% (inactive) and 101% (inactive); in test [2], 96.8% (inactive) and 58.3% (inactive) and 105% (inactive); in test [3], 101% (inactive) and 19.1% (inactive) and 100% (inactive); in test [4], 104% (inactive) and 22.1% (inactive) and 103% (inactive); in test [5], 97.4% (inactive) and 5.27% (active) and 104% (inactive); in test [6] it was 117% (inactive) and 46.1% (inactive) and 107% (inactive). Besides, the growth in test [7] was 106% (inactive) and 25.4% (inactive) and 104% (inactive).
